Experimental data reported in the supplement of paper PMC8728848.
This excerpt belongs to a sample that is enriched for the strongest signals.

Columns and labels:
Assay in all cases: glycan array binding signal (z-score within array); higher = stronger binding
Details in all cases: glycan notation: IUPAC condensed, linker removed
[1] = molecular target: Fuc(a1-2)Gal(b1-3)GalNAc(b1-3)Gal
In short: (§1)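 The Consortium for Functional Glycomics database supplied 3228 glycan arrays, of which those lacking an available protein sequence were dropped. The binding signal, a within-array Z-score, was averaged across arrays of the same protein sequence and across linkers. Negative scores can be read as non-binding.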

[2] = molecular target: Fuc(a1-2)Gal(b1-3)GlcNAc6S
In short: as §1

[3] = molecular target: Fuc(a1-2)Gal3S(b1-4)GlcNAc
In short: as §1

[4] = molecular target: Fuc(a1-2)[Gal(a1-3)]Gal(b1-3)GalNAc(b1-3)Gal(a1-4)Gal(b1-4)Glc
In short: as §1

[5] = molecular target: Fuc(a1-2)[Gal(a1-3)]Gal(b1-3)GlcNAc(b1-6)GalNAc
In short: as §1

[6] = molecular target: Fuc(a1-2)[Gal(a1-3)]Gal(b1-4)GlcNAc(b1-2)Man(a1-3)[Fuc(a1-2)[Gal(a1-3)]Gal(b1-4)GlcNAc(b1-2)Man(a1-6)]Man(b1-4)GlcNAc(b1-4)GlcNAc
In short: as §1

[7] = molecular target: Fuc(a1-2)[Gal(a1-3)]Gal(b1-4)GlcNAc(b1-3)GalNAc
In short: as §1

[8] = molecular target: Fuc(a1-2)[Gal(a1-3)]Gal(b1-4)GlcNAc(b1-3)[Fuc(a1-2)[Gal(a1-3)]Gal(b1-4)GlcNAc(b1-6)]GalNAc
In short: as §1

[9] = molecular target: Fuc(a1-2)[Gal(a1-3)]Gal(b1-4)GlcNAc(b1-6)GalNAc
In short: as §1

[10] = molecular target: Fuc(a1-2)[Gal(a1-3)]Gal(b1-4)[Fuc(a1-3)]Glc
In short: as §1

[11] = molecular target: Fuc(a1-3)[Gal(b1-4)]GlcNAc
In short: as §1

[12] = molecular target: Fuc(a1-3)[Gal(b1-4)]GlcNAc(b1-2)Man
In short: as §1

[13] = molecular target: Fuc(a1-3)[Gal(b1-4)]GlcNAc(b1-6)[Gal(b1-3)GlcNAc(b1-3)]Gal(b1-4)Glc
In short: as §1

Fuc(a1-4)GlcNAc = molecular target: Fuc(a1-4)GlcNAc
In short: as §1

[14] = molecular target: Gal(b1-3)GalNAc(b1-3)Gal(a1-4)Gal(b1-4)Glc
In short: as §1

[15] = molecular target: Gal(b1-3)GlcNAc(b1-3)GalNAc
In short: as §1

[16] = molecular target: Gal(b1-3)[GlcNAc(b1-6)]GalNAc
In short: as §1

[17] = molecular target: Gal(b1-3)[Neu5Ac(b2-6)]GalNAc
In short: as §1

[18] = molecular target: Gal(b1-4)GlcNAc(b1-3)Gal(b1-4)GlcNAc(b1-2)[Gal(b1-4)GlcNAc(b1-3)Gal(b1-4)GlcNAc(b1-6)]Man(a1-6)[Gal(b1-4)GlcNAc(b1-3)Gal(b1-4)GlcNAc(b1-2)Man(a1-3)]Man(b1-4)GlcNAc(b1-4)GlcNAc
In short: as §1

[19] = molecular target: Gal(b1-4)GlcNAc(b1-3)GalNAc
In short: as §1

[20] = molecular target: Gal(b1-4)GlcNAc(b1-3)[Gal(b1-4)GlcNAc(b1-6)]Gal(b1-4)GlcNAc
In short: as §1

[21] = molecular target: Gal(b1-4)GlcNAc(b1-3)[GlcNAc(b1-6)]Gal(b1-4)GlcNAc
In short: as §1

[22] = molecular target: Gal(b1-4)GlcNAc(b1-6)[Gal(b1-4)GlcNAc(b1-3)]GalNAc
In short: as §1

Gal(b1-6)Gal = molecular target: Gal(b1-6)Gal
In short: as §1

[23] = molecular target: Gal3S(b1-4)[Fuc(a1-3)]GlcNAc6S
In short: as §1

Gal3S4S(b1-4)GlcNAc = molecular target: Gal3S4S(b1-4)GlcNAc
In short: as §1

B1: PNGase F (Flavobacterium meningosepticum) (protein)
chain: GIPAPADNTVNIKTFDKVKNAFGDGLSQSAEGTFTFPADVTAVKTIKMFIKNECPNKTCDEWDRYANVYVKNKTTGEWYEIGRFITPYWVGTEKLPRGLEIDVTDFKSLLSGNTELKIYTETWLAKGREYSVDFDIVYGTPDYKYSAVVPVVQYNKSSIDGVPYGKAHTLALKKNIQLPTNTEKAYLRTTISGWGHAKPYDAGSRGCAEWCFRTHTIAINNSNTFQHQLGALGCSANPINNQSPGNWTPDRAGWCPGMAVPTRIDVLNNSLIGSTFSYEYKFQNWTNNGTNGDAFYAISSFVIAKSNTPISAPVVTNLDPHHHHHH
**Q.** How did the “glycan array binding signal (z-score)” value [1] turn out when B1 was run?
**A.** The value was 1.61.

**Q.** And the “glycan array binding signal (z-score)” value [2]?
**A.** The value was -0.123.

**Q.** What about the “glycan array binding signal (z-score)” value [3] of the same binder?
**A.** Its value is -0.157.

**Q.** What about the “glycan array binding signal (z-score)” value [4] of the same binder?
**A.** The value was 0.033.

**Q.** And the “glycan array binding signal (z-score)” value [5]?
**A.** Its value is -0.032.

**Q.** What about the “glycan array binding signal (z-score)” value [6] of the same binder?
**A.** The value was -0.273.

**Q.** What about the “glycan array binding signal (z-score)” value [7] of the same binder?
**A.** Its value is -0.226.

**Q.** And the “glycan array binding signal (z-score)” value [8]?
**A.** Its value is 1.46.

**Q.** What about the “glycan array binding signal (z-score)” value [9] of the same binder?
**A.** Its value is 0.476.

**Q.** What about the “glycan array binding signal (z-score)” value [10] of the same binder?
**A.** The value was -0.16.

**Q.** What about the “glycan array binding signal (z-score)” value [11] of the same binder?
**A.** The value was 0.02.

**Q.** What about the “glycan array binding signal (z-score)” value [12] of the same binder?
**A.** Its value is 0.163.

**Q.** And the “glycan array binding signal (z-score)” value [13]?
**A.** The value was -0.308.

**Q.** And the “glycan array binding signal (z-score)” value (Fuc(a1-4)GlcNAc)?
**A.** Its value is 2.72.

**Q.** And the “glycan array binding signal (z-score)” value [14]?
**A.** The value was 0.036.

**Q.** And the “glycan array binding signal (z-score)” value [15]?
**A.** Its value is -0.268.

**Q.** And the “glycan array binding signal (z-score)” value [16]?
**A.** Its value is -0.166.

**Q.** And the “glycan array binding signal (z-score)” value [17]?
**A.** Its value is -0.337.

**Q.** What about the “glycan array binding signal (z-score)” value [18] of the same binder?
**A.** Its value is 1.63.

**Q.** What about the “glycan array binding signal (z-score)” value [19] of the same binder?
**A.** Its value is -0.281.

**Q.** And the “glycan array binding signal (z-score)” value [20]?
**A.** The value was -0.219.

**Q.** And the “glycan array binding signal (z-score)” value [21]?
**A.** Its value is 1.78.

**Q.** And the “glycan array binding signal (z-score)” value [22]?
**A.** Its value is -0.289.

**Q.** And the “glycan array binding signal (z-score)” value (Gal(b1-6)Gal)?
**A.** Its value is 0.208.

**Q.** And the “glycan array binding signal (z-score)” value [23]?
**A.** Its value is 0.165.

**Q.** And the “glycan array binding signal (z-score)” value (Gal3S4S(b1-4)GlcNAc)?
**A.** Its value is -0.092.
